Laboratory results published in the supplement of paper PMC11732987, “Enantioselective OTUD7B fragment discovery through chemoproteomics screening and high-throughput optimisation” (Communications Chemistry, 2025).

How the values were obtained:
Experiment in all cases: log2 ratio of Biotin-Ahx-Ub-VS probe labelling (fragment/DMSO); higher = less target engagement (more negative = stronger competition), active = hit call of the paper (q ≤ 0.05, log2 ratio ≤ -1)
Conditions in all cases: compound concentration: 200 uM; treatment time: 3 h
USP19 = target: T1, USP19 (UniProt O94966)
T1 sequence (whole entry): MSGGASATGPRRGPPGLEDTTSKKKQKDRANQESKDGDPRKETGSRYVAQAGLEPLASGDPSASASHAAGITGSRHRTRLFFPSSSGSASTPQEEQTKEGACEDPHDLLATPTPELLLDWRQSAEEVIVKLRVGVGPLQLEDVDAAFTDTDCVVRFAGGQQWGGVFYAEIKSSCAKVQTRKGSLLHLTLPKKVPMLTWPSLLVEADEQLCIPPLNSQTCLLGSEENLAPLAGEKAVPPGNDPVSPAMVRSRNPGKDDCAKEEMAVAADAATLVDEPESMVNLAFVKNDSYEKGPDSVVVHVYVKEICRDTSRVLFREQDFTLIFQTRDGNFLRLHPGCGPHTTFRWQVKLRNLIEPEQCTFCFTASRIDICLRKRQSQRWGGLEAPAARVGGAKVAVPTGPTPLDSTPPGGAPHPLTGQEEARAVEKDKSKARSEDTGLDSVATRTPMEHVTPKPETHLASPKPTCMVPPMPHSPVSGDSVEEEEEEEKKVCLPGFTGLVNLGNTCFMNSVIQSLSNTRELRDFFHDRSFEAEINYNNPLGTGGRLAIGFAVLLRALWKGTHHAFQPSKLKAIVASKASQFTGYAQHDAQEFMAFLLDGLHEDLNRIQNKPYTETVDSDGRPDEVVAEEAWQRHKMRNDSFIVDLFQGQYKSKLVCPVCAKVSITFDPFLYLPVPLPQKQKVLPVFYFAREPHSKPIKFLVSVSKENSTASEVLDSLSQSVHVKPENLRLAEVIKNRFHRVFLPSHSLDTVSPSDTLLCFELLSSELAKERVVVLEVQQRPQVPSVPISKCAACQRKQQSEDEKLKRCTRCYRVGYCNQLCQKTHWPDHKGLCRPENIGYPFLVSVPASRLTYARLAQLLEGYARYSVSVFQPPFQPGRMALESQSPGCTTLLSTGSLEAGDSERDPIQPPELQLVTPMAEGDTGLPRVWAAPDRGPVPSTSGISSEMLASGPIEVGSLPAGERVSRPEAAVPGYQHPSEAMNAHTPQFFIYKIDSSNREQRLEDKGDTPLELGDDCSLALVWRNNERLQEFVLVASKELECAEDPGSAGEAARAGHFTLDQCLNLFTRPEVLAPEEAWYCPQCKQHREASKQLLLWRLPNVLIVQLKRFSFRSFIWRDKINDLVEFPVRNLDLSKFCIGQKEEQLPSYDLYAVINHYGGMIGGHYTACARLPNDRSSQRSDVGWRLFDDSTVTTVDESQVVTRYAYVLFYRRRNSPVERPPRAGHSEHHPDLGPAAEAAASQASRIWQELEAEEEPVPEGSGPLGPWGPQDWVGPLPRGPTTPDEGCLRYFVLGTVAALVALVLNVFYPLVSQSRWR
How it was run: (§1)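 Using Biotin-Ahx-Ub-VS at 0.5 µM final for 1 h, DUBs were labelled in HEK293T lysate (495 µg per sample) that had first been treated in triplicate with fragment at 200 µM or vehicle for 3 h. NeutrAvidin enrichment, LysC and trypsin digestion and diaPASEF LC-MS/MS followed. Spectronaut label-free quantities were global-median-normalised. Values are average log2 fragment/vehicle ratios by unpaired t-test, using proteins with ≥2 unique peptides.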

USP22 = target: T2, USP22 (UniProt Q9UPT9)
T2 sequence (whole entry): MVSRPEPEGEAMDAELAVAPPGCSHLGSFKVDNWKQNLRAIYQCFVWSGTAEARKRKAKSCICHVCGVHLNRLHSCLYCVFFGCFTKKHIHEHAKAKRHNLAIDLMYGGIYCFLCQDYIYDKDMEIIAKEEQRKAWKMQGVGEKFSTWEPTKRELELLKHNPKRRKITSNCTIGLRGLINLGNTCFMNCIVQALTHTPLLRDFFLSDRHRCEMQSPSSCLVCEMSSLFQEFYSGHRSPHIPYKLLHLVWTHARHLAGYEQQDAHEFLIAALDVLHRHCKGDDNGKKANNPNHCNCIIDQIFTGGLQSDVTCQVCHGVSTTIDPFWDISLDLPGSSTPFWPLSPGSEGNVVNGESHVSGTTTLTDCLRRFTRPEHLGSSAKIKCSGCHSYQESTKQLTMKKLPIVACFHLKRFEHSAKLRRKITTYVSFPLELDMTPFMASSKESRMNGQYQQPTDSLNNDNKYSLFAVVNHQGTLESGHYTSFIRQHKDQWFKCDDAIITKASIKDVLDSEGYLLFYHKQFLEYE
How it was run: as §1

USP24 = USP24 (UniProt Q9UPU5)
How it was run: as §1

USP25 = target: T3, USP25 (UniProt Q9UHP3)
T3 sequence (whole entry): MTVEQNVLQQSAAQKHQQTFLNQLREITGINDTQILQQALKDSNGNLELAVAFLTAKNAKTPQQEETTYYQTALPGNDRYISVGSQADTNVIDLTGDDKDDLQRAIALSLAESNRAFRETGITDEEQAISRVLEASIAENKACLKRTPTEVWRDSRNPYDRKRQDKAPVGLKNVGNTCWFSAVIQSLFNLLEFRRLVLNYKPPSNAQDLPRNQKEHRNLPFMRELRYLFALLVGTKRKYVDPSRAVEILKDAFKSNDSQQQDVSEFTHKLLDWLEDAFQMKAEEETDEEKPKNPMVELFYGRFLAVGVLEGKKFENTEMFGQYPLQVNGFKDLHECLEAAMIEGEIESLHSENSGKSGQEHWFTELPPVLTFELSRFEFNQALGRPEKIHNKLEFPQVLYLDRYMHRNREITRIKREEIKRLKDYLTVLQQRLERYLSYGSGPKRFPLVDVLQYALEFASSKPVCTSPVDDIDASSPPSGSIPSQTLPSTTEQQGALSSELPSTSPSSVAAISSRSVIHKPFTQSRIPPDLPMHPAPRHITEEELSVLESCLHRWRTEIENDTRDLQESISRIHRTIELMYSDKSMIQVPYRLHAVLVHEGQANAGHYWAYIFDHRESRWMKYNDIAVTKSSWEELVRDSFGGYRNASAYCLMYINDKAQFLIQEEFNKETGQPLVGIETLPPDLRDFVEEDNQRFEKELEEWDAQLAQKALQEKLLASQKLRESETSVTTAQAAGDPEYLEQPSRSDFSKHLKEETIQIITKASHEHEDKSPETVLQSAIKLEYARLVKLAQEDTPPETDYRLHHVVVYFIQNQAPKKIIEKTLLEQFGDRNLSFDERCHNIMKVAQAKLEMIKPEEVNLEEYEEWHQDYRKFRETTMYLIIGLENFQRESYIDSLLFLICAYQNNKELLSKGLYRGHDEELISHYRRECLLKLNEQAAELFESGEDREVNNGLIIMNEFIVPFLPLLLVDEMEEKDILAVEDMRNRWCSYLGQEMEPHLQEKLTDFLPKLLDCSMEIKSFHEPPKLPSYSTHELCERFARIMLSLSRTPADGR
How it was run: as §1

USP28 = target: T4, USP28 (UniProt Q96RU2)
T4 sequence (whole entry): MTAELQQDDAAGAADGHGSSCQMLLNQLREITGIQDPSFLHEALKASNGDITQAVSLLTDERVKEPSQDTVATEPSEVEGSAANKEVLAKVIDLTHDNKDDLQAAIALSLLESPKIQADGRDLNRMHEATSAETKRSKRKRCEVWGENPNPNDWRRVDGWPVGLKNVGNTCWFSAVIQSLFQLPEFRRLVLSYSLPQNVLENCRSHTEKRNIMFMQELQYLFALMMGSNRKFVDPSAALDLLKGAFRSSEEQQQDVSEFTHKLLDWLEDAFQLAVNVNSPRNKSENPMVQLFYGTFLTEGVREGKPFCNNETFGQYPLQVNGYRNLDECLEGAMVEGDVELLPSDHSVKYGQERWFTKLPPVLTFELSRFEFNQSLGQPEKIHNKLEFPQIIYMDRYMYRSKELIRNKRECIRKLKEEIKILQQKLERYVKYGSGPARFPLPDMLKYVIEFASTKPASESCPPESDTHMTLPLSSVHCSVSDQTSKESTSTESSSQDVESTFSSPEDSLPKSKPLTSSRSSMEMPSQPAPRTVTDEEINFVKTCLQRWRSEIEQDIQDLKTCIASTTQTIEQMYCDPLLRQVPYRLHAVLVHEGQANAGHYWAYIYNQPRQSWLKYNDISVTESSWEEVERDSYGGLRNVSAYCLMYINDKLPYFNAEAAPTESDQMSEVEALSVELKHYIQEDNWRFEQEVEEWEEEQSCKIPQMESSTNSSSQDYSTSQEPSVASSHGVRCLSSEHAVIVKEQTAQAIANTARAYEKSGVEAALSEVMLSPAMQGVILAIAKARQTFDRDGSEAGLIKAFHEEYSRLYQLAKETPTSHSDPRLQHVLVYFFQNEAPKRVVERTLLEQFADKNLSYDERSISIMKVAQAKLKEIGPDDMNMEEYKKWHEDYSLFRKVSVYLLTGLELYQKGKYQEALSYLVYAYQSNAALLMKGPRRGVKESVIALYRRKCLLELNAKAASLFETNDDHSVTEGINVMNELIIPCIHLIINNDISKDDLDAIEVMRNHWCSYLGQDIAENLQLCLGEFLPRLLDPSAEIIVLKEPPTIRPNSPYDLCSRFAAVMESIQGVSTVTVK
How it was run: as §1

Measured: log2 ratio of Biotin-Ahx-Ub-VS probe labelling

Sequence of USP24 (Q9UPU5 whole entry): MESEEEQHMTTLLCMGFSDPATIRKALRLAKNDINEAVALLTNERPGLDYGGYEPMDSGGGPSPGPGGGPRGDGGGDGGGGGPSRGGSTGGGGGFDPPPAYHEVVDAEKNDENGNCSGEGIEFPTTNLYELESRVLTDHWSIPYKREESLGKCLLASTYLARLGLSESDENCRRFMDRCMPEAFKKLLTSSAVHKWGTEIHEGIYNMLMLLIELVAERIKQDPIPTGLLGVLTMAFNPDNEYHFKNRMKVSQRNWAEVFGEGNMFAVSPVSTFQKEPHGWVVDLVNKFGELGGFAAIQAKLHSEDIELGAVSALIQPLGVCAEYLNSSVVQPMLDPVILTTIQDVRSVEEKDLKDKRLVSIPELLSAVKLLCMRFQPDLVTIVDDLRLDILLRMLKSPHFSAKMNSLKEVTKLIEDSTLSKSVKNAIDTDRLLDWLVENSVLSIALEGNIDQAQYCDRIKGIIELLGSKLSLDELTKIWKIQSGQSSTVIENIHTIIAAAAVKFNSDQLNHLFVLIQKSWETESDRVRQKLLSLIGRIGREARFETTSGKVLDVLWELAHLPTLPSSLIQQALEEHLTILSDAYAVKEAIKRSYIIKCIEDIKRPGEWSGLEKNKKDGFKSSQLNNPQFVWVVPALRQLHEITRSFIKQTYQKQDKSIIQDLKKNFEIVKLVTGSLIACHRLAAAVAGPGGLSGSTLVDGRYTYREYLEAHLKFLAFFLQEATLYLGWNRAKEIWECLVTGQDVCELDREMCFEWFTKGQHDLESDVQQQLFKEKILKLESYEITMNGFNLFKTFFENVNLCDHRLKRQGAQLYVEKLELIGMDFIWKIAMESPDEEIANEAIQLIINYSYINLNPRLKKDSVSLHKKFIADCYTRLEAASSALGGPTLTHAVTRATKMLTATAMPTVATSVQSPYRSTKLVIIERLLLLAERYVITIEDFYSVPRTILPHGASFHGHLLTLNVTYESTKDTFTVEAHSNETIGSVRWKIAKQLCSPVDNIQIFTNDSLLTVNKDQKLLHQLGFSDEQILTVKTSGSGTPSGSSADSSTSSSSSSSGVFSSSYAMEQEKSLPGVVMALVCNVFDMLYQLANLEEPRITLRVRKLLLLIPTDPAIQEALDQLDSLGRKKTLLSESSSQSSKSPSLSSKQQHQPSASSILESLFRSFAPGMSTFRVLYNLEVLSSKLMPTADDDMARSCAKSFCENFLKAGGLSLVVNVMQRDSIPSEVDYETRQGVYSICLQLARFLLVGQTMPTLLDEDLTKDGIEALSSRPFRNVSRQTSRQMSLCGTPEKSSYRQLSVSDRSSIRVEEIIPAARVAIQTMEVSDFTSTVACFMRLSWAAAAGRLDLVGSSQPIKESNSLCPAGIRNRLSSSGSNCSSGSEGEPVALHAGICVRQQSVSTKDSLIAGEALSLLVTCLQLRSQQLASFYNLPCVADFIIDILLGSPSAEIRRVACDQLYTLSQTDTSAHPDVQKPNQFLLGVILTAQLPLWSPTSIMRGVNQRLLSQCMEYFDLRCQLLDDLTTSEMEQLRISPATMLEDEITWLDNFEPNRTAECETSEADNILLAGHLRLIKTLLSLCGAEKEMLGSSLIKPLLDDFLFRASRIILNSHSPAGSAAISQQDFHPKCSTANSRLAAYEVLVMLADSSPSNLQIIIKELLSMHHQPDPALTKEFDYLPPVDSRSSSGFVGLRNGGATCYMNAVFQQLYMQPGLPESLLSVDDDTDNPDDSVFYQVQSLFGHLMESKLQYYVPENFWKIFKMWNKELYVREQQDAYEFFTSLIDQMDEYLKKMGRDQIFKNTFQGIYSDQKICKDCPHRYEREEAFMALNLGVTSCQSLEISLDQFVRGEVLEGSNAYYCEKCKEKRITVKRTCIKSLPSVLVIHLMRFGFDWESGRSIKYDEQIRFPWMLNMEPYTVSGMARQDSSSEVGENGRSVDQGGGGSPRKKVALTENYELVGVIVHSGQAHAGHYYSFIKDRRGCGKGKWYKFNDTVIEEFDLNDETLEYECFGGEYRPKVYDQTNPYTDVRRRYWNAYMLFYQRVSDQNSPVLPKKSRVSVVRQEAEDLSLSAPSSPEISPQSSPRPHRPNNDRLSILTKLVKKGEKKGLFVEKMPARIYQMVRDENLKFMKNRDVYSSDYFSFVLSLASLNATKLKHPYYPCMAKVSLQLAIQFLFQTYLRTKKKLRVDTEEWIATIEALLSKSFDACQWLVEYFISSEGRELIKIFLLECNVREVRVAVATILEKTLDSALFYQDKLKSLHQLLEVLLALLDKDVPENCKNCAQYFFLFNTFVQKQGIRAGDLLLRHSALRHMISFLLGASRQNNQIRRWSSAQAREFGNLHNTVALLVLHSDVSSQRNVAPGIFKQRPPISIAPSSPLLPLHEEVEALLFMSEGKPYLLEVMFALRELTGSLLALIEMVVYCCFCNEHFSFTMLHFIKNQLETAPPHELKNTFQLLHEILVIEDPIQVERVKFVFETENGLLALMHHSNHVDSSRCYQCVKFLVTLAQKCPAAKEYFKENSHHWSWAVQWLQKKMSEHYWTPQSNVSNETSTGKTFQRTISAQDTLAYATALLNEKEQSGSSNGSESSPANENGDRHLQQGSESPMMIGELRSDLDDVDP

Cc1cc(CC(C)NC(=O)CCl)n[nH]1 (stereo not given)
inactive: USP19 -0.257 | USP22 0.128 | USP24 -0.17 | USP25 -0.198 | USP28 -0.332
